The whole screen tested about 300,000 compounds, of which about 37,000 (12%) were called active. Many of the other results were omitted from the sample, so actives are more common in it than they were. Unmarked numbers belong to inactive results. Cut-off read from the data, not from the text of the source: active = max response mostly above about 13% (no sharp cut-off); inactive = mostly below about 14%.
Experiment: Cycloheximide Counterscreen for Small Molecule Inhibitors of Shiga Toxin; note: read at 38.3 µM for the half of the compounds with a filed dose; 0% is about no effect
Settings: cell reporter, cycloheximide protein synthesis inhibition counterscreen; stronger effect = higher value

Which max response does the source give for `O=C(N/N=C/c1c(O)n(C2CC2)c(=S)[nH]c1=O)c1ccccc1Cl` here?
The max response was 19.5% (active).

With `CN(C(=O)CN1C(=O)S/C(=C\c2ccccc2F)C1=O)C1CCS(=O)(=O)C1` (stereo not drawn) as the molecule, how does the max response read?
The max response was 0.582%.

For `Cc1cc(C)c(S(=O)(=O)N(C)CC(=O)NCC2CCCO2)c(C)c1` (stereo not drawn), which max response is on record?
Its max response is -2.82%.

For `COc1ccc([N+](=O)[O-])cc1NC(=O)c1ccc(N(Cc2ccccc2C)S(C)(=O)=O)cc1`, which max response is on record?
The max response was -0.93%.

With `CCCn1c(SCC(N)=O)nnc1C(C)C` as the molecule, how does the max response read?
Its max response is -4.34%.

For `COc1ccc(C)cc1-n1nnnc1SCc1nc2ccccc2c(=O)[nH]1`, which max response is on record?
Its max response is 10.3%.

For `CCOC(=O)c1[nH]c2ccc(OC)cc2c1NC(=O)CCN1CCN(Cc2ccccc2)CC1`, which max response is on record?
Its max response is 2.39%.

For `COc1ccc(/C(C)=N/N2CCOCC2)c(O)c1`, which max response is on record?
Its max response is 26.7% (active).

Which max response does the source give for `COc1cc(NS(=O)(=O)c2ccc(NC(=S)NC(=O)c3ccccc3)cc2)nc(OC)n1` here?
Its max response is -6%.

Which max response does the source give for `Cc1csc(SCC(=O)Nc2sccc2C#N)n1` here?
Its max response is 2.13%.

With `O=C(COc1ccc2c3c(c(=O)oc2c1)CCC3)NC1CCCCC1` as the molecule, how does the max response read?
The max response was 1.97%.

Which max response does the source give for `O=C(Nc1ccc2nc3n(c(=O)c2c1)CCCCC3)c1ccccc1Cl` here?
Its max response is 23% (active).

With `O=C(c1ccco1)N1CCN(c2cccc(Cl)c2)CC1` as the molecule, how does the max response read?
Its max response is 23.2% (active).

With `O=C(Oc1ccc(-c2nc(-c3ccccn3)no2)cc1)c1ccccc1` as the molecule, how does the max response read?
Its max response is 31% (active).

For `Cc1cccc(C(=O)N2CCc3c([nH]c4ccccc34)C2CC(C)C)n1` (stereo not drawn), which max response is on record?
The max response was 26.8% (active).

Which max response does the source give for `Cn1sc(=O)c2cc(S(=O)(=O)NC3CC3)ccc21` here?
Its max response is -2.97%.

Which max response does the source give for `CCCC(=O)N1CCC(CCC(=O)NC2CC2)CC1` here?
Its max response is 10.7%.

For `CC1C(=O)Nc2ccccc2N1C(=O)c1c(F)cccc1F` (stereo not drawn), which max response is on record?
Its max response is -2.05%.

With `Cc1cc(C)nc(N/N=C/c2ccc([N+](=O)[O-])o2)n1` as the molecule, how does the max response read?
The max response was 0.645%.

For `Cc1ccccc1-n1nc(C)c2cc(C(=O)NC3CC3)sc21`, which max response is on record?
Its max response is 13.7%.

With `CC1CN(C(=O)CN2C(=O)NC(C)(c3ccccc3)C2=O)CC(C)O1` (stereo not drawn) as the molecule, how does the max response read?
Its max response is -0.354%.

For `Oc1ccc(Br)cc1/C=N/Nc1ccccn1`, which max response is on record?
The max response was 41.6% (active).

Which max response does the source give for `COc1ccc(Cc2nnnn2CC(=O)O)cc1` here?
Its max response is -1.14%.

Which max response does the source give for `S=C(NCCc1ccccc1)N1CCn2cccc2C1c1ccncc1` (stereo not drawn) here?
Its max response is 6.15%.

For `COc1ccc(CCn2c(NN=C3CCCC3)nc3c2c(=O)[nH]c(=O)n3C)cc1`, which max response is on record?
Its max response is 0.589%.

With `CCCC[C@@H]1CN=C(N)N1CCc1cc(C(F)(F)F)cc(C(F)(F)F)c1` as the molecule, how does the max response read?
Its max response is -4.84%.

Which max response does the source give for `CC1CCN(CC(=O)Nc2nccs2)CC1` here?
The max response was -2.21%.

Which max response does the source give for `O=C(NC1CCC(O)CC1)c1ccccc1OCc1ccc(F)cc1` (stereo not drawn) here?
Its max response is -3.74%.

Which max response does the source give for `COc1ccc(-c2cn3ccsc3n2)cc1` here?
The max response was 42.7% (active).

With `O=C(NCC1CCCO1)c1cc(-c2ccccc2)nc2ccccc12` (stereo not drawn) as the molecule, how does the max response read?
Its max response is 9.86%.

Which max response does the source give for `COc1cc2c(cc1OC)C(c1cccc([N+](=O)[O-])c1)=NCC2` here?
The max response was -3.32%.

Which max response does the source give for `COc1ccc(NC(=O)CCN2C(=O)/C(=C/c3ccc4c(c3)OCO4)SC2=S)cc1` here?
Its max response is -1.34%.

For `O=c1[nH]n(-c2ccc([N+](=O)[O-])cc2)c(=O)c2ccccc12`, which max response is on record?
Its max response is -2.65%.

For `CCn1c(SCC(=O)NC2CC2)nnc1-c1ccccc1OC`, which max response is on record?
The max response was -2.41%.

Which max response does the source give for `CC(C)(C)c1ccc(Oc2ccc(N)cc2)cc1` here?
The max response was -11.7%.

For `CC(C)C(O)C1CCN(Cc2nc(Cc3ccccc3Cl)no2)CC1` (stereo not drawn), which max response is on record?
The max response was -3.2%.

With `OCCN1CCN(c2nnc(-c3ccccc3)c3ccccc23)CC1` as the molecule, how does the max response read?
Its max response is -4.91%.

For `Cc1ccccc1CN1CCC(C(=O)Nc2ccc(Oc3cccnc3)cc2)CC1`, which max response is on record?
Its max response is 1.17%.

Which max response does the source give for `NNC(=O)COc1ccc(C2SCCS2)cc1` here?
The max response was 5.31%.

For `COc1cc(OC)cc(C(=O)Nc2ncc3c(n2)CC(C)(C)CC3=O)c1`, which max response is on record?
The max response was 9.17%.

Which max response does the source give for `O=C(NCc1ccccc1Cl)C1CCN(S(=O)(=O)c2cccc3nonc23)CC1` here?
Its max response is 7.56%.

With `COc1ccc(Nc2ncnc3ccc(OC)cc23)cc1` as the molecule, how does the max response read?
The max response was 4.47%.

With `COc1ccc(N2CCN(C(=O)Cn3cnc4sc(C)c(S(=O)(=O)N5CCOCC5)c4c3=O)CC2)cc1` as the molecule, how does the max response read?
The max response was -2.13%.

For `Cc1ccc(C)c(NC(=O)c2cc(-c3cc(C)cc(C)c3O)n[nH]2)c1`, which max response is on record?
The max response was 5.99%.

Which max response does the source give for `O=C(CC1SC(=Nc2ccccc2)N(Cc2ccccn2)C1=O)Nc1cccc(Cl)c1` (stereo not drawn) here?
The max response was 14.9% (active).

With `CCOC(=O)C1CCCN(C(=O)c2cncc(Br)c2)C1` (stereo not drawn) as the molecule, how does the max response read?
The max response was -3.79%.

For `Cn1c(Nc2cccc(Cl)c2)nc2ccccc21`, which max response is on record?
Its max response is 33.5% (active).

With `O=C1C(=O)N(c2ccccc2)c2ccccc21` as the molecule, how does the max response read?
Its max response is -2.88%.

For `O=C(Nc1c2c(nc3ccccc13)CCCC2)c1ccccc1Br`, which max response is on record?
The max response was -2.17%.

Which max response does the source give for `CCOC(=O)c1sc(-c2cccc([N+](=O)[O-])c2)cc1N` here?
Its max response is 19% (active).

Which max response does the source give for `COc1cc2c(cc1OC)CN(C(=O)c1cc(S(=O)(=O)N3CCCCC3)ccc1Cl)CC2` here?
Its max response is 11.1%.

With `Cc1cc(C(=O)CSc2nc(N)cc(=O)[nH]2)c(C)n1CCc1ccc(Cl)cc1` as the molecule, how does the max response read?
Its max response is 4.99%.

For `O=C(Nc1ccc(-c2ccc3nncn3n2)cc1)C1CCCCC1`, which max response is on record?
Its max response is 16% (active).

With `COc1cc2c3c(c1)/C(=C1/SC(=S)NC1=O)C(=O)N3C(C)(C)C=C2C` as the molecule, how does the max response read?
Its max response is -0.91%.

With `Cc1nnc(CN(C)Cc2cn[nH]c2-c2ccc(-c3ccccc3)cc2)o1` as the molecule, how does the max response read?
Its max response is 14.6% (active).

Which max response does the source give for `Cc1cc(O)c(C2(O)C(=O)Nc3ccccc32)cc1C` (stereo not drawn) here?
Its max response is -3.78%.

Which max response does the source give for `COc1cccc(-c2cc3nc4c(c(N5CCC6(CC5)OCCO6)n3n2)CCCC4)c1` here?
Its max response is 24.2% (active).

For `O=C(NC1CCCCC1)C1c2ccccc2C(=O)N1Cc1ccco1` (stereo not drawn), which max response is on record?
Its max response is 0.684%.

With `O=C(CSc1nc2nccnc2c(=O)n1Cc1cccs1)Nc1ccccc1F` as the molecule, how does the max response read?
Its max response is 18.8%.

Which max response does the source give for `C=CCC1(CC=C)CCCN1C(=O)c1cc(COc2ccc(-n3cncn3)cc2)on1` here?
The max response was 7.87%.

Which max response does the source give for `CN(CC(=O)Nc1ccccc1F)CC(=O)Nc1ccccc1Br` here?
The max response was 27.5%.

Which max response does the source give for `CC12CN3CCN(CC(C3)/C1=N\NC(=O)c1ccccc1N)C2` here?
Its max response is 42.9% (active).

With `O=C(Cc1ccccc1)N/N=C/c1ccc(Cl)cc1Cl` as the molecule, how does the max response read?
The max response was 12%.

Reference: PubChem BioAssay AID2314 (National Center for Advancing Translational Sciences (NCATS), 2010)
